Source: PubChem
Shown are actives, neighbours in structure and some others; about 3.8% of the full set was active somewhere.
HepG2 tox-1 – kills HepG2 cells in TGF-b inhibitor counter-screen. HepG2 CAGA-GFP viability, ATP luminescence, 18 h. Potency, µM (top dose mostly 46.1 µM), inactives show top-dose activity change, negative = cytotoxicity, most hits filed as cytotoxic. actives 0.76% (n = 410,000)
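HepG2 CAGA-GFP cells (1000/well, DMEM with 1% FBS) received compound, then TGF-beta at 500 pg/mL final, and were incubated 18 hours at 37 degrees C. Viability was read by CellTiter-Glo luminescence. Media-only wells were set as complete cell-killing and DMSO as no toxicity.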
HT1080 IDH1KD tx – toxicity to HT-1080 IDH1 knockdown cells (counter line) | HT-1080 IDH1 knockdown viability, ATP luminescence, 48 h | Potency, µM (doses to about 46.1 µM), inactives show at the top dose activity, negative = toxicity, actives largely listed as cytotoxic | actives 2% (n = 360,000) | AID 686971;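 note: 0% = DMSO wells and -100% = cell-free medium wells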
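Luminescent ATP read-out (CellTiter-Glo, 10 min at room temperature) after 48 h compound exposure at 37 °C gave viability of IDH1-knockdown HT-1080 cells. Activity was normalised to DMSO and cell-free wells, then fitted as concentration-response curves.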
ATXN viability – cell viability loss in ATXN counter-screen. S2 cells (HEK-293 line with an ATXN2-luciferase reporter) viability, CellTiter-Fluor protease fluorescence, 24 h. Potency, µM (top dose mostly 56.7 µM), hits mostly cytotoxic. actives 0.49% (n = 400,000); note: nearly all actives have a fitted effect of over 40% in size
ATXN2 expr inh – ATXN2 expression inhibition. HEK-293 ATXN2-luciferase reporter, luminescence, 24 h. Potency, µM (series often up to 57 µM), inactives show at the highest dose activity change, negative = inhibition, hits mostly inhibitors. actives 0.72% (n = 360,000); note: % is set by controls: 0 for no effect and ±100 for the full control effect; nearly all actives have a fitted effect of over 55% in size
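qHTS (up to 57 uM final) was run with 24 h compound exposure of reporter cells at 37 °C. Each well was multiplexed: SteadyGlo luminescence measured ATXN2-luciferase expression after a fluorogenic Gly-Phe-AFC viability readout (25 uM final).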
HT1080-NT tox – kills 2HG-producing HT-1080-NT fibrosarcoma cells; HT-1080-NT fibrosarcoma viability, CellTiter-Glo ATP luminescence, 48 h; Potency, µM (titrated, usually from 46.1 µM), inactives show top-dose activity, negative = less viability, actives largely listed as cytotoxic; actives 1.6% (n = 360,000);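 note: NT is the 2HG producing partner of a matched IDH1 knockdown line; 0% = DMSO-treated cells and -100% = media-only wells without cells; nearly all actives have a fitted effect of over 55% in size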
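Luminescent CellTiter-Glo readout after 48 hours of compound exposure at 37 degrees C defined viability of HT-1080-NT cells. Activity was normalized to DMSO wells and cell-free media wells; concentration-response curves were fitted and assigned curve classes.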
TGFb inhibitor – TGF-b pathway inhibition; Potency, µM (highest dose often 46.1 µM), inactives show at the highest dose activity, negative = inhibition, usual class: inhibitors; actives 1.2% (n = 410,000); HepG2 CAGA-GFP TGF-b/SMAD3 reporter, GFP fluorescence, 18 h; TGF-beta stimulated, 500 pg/mL final; note: % is set by controls: 0 for no effect and ±100 for the full control effect; nearly all actives have a fitted effect of over 65% in size
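Per well, imaged GFP fluorescence of HEPG2 CAGA-GFP cells gives the signal; cells get compound, then TGF-beta (500 pg/mL final), 18 h at 37 degrees C; %Activity versus -TGF-beta and +DMSO controls.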
TGFb CAGA inh – TGF-b pathway inhibition, cherry-pick retest. Potency, µM (titrated, usually from 46.1 µM), without a hit: at the top dose activity, negative = inhibition, most hits filed as inhibitors. AID 720534. actives 63% (n = 1,600). HepG2 CAGA-GFP TGF-b reporter, GFP fluorescence, 18 h; cells stimulated with TGF-beta, 500 pg/mL. shares compounds with TGFb inhibitor; note: % is set by controls: 0 for no effect and ±100 for the full control effect; nearly all actives have a fitted effect of over 65% in size
HepG2 tox-2 – HepG2 cytotoxicity, TGF-b inhibitor counterscreen; AID 720535; Potency, µM (titrated, usually from 46.1 µM), for inactives: at the top dose activity, negative = cytotoxicity, actives largely listed as inhibitors; HepG2 CAGA-GFP viability, ATP luminescence, 18 h; cells stimulated with TGF-beta, 500 pg/mL; actives 27% (n = 1,600); shares compounds with TGFb inhibitor; note: % is set by controls: 0 for no effect and ±100 for the full control effect; nearly all actives have a fitted effect of over 70% in size
CCL64 TGFb inh – blocks TGF-b signaling in CCL64 reporter cells; Potency, µM (series often up to 46.1 µM), for inactives: top-dose activity, negative = inhibition, hits mostly inhibitors; actives 41% (n = 1,600); shares compounds with TGFb inhibitor; CCL64 CAGA-GFP reporter, TGF-b stimulated, GFP fluorescence, 18 h; AID 720536; note: nearly all actives have a fitted effect of over 65% in size
TGFb COP inh – TGF-b inhibition validated with COP promoter | shares compounds with TGFb inhibitor | HepG2 COP-GFP TGF-b reporter, GFP fluorescence, 18 h; cells stimulated by added recombinant TGF-beta | Potency, µM (highest dose often 46.1 µM), for the others: at the top dose activity, negative = inhibition, most hits filed as inhibitors | actives 3% (n = 1,600) | AID 720537; note: nearly all actives have a fitted effect of over 70% in size
Starred values were filed as active, the others as inactive; i = inactive; ? = inconclusive; . = not tested or not shown; ! = not active in a repeat. Calls come from the whole dose curve; as a rule, active = well fitted curve in the direction sought with a large enough effect; inconclusive = small, poorly fitted or top-dose-only effect, or another doubt; inactive = no such curve, though single readings can be large; an effect the other way counts as inactive or inconclusive. Potency is the fitted concentration of half-maximal effect.

SMILES	HepG2 tox-1	HT1080 IDH1KD tx	ATXN viability	ATXN2 expr inh	HT1080-NT tox	TGFb inhibitor	TGFb CAGA inh	HepG2 tox-2	CCL64 TGFb inh	TGFb COP inh
O=S(=O)(c1ccc(NC(=S)NN=Cc2ccccc2O)cc1)N1CCCCC1	-6%	?	i	-24%	-11%	13µM*	16µM*	?	?	1%
OCc1cn(-c2ccccc2)nc1-c1ccc(-c2nn(-c3ccccc3)cc2CO)cc1	-45%	-19%	i	-20%	-17%	-1%	.	.	.	.
Cc1ccccc1C(=O)N/N=C/c1cccc2ccccc12	2%	0%	i	44%	2%	5%	.	.	.	.
CC(=O)n1cc(CO)c2ccccc21	3%	-4%	i	-7%	-2%	-4%	.	.	.	.
CCOC(=O)N=Nc1c2ccccc2c2nc3no[nH]c3nc12	0.79µM*	1µM*	.	?	1.2µM*	0.71µM*	0.65µM*	0.73µM*	1.3µM*	0.73µM*
COc1ccc(OC)c(S(=O)(=O)Nc2cc(Cl)cc(Cl)c2)c1	0%	-21%	i	-2%	-1%	7.9µM*	21µM*	-8%	-27%	-15%
C=CCNc1ncnc2c1[nH]c1ccc(C)cc12	-31%	?	i	0%	?	7.9µM*	?	-27%	?	-3%
Cc1nc2ccccn2c1-c1csc(NCc2ccco2)n1	-36%	-25%	?	-1%	-27%	-6%	.	.	.	.
O=C1C(Cl)=C(Nc2ccccc2)C(=O)c2ccccc21	6.3µM*	2%	28µM*	?	2%	4.5µM*	3.3µM*	6.5µM*	?	1%
CCN(CC)S(=O)(=O)c1cccc(NC(=O)CCSc2ccc(Cl)cc2)c1	7%	-25%	i	?	-26%	10µM*	21µM*	?	26µM*	26%
CCOC(=O)c1c(NC(=O)CSc2cn(CCNC(=O)c3c(F)cccc3F)c3ccccc23)sc2c1CCC2	-3%	.	?	1%	.	?	.	.	.	.
NS(=O)(=O)c1ccc(NC(=S)Nc2ccn(Cc3cccc4ccccc34)n2)cc1	-20%	?	i	-39%	?	13µM*	5.8µM*	-29%	?	-6%
COc1cc2c(c(OC)c1OC)-c1ccc(SC)c(=O)cc1C(NC=O)CC2 (configuration not stated)	-34%	?	?	-14%	0.046µM*	-91%	?	23µM*	?	44%
CSc1nnc(CCNC(=O)c2ccccc2C(F)(F)F)n1-c1ccc(F)cc1	.	.	i	.	.	.	.	.	.	.
COc1cc2c(=O)[nH]c3cc([N+](=O)[O-])ccc3c2cc1[N+](=O)[O-]	-2%	2%	i	.	3%	3%	.	.	.	.
COc1ccc2c(c1)-c1nc(-n3ncc(C(=O)NCc4cccnc4)c3C3CC3)ncc1CC2	.	.	i	.	.	.	.	.	.	.
OCC1OC(n2cnc3c(NCc4ccccc4O)ncnc32)C(O)C1O (configuration not stated)	-71%	9.2µM*	?	?	13µM*	1.8µM*	1.2µM*	4.1µM*	?	45%
COc1cc2c(c(OC)c1OC)-c1ccc(OC)c(=O)cc1C(NC(=O)c1ccccc1)CC2 (configuration not stated)	-16%	0.021µM*	i	1%	0.073µM*	?	?	0%	?	?
FC(F)(F)c1ccc(C2[C@H]3CN(Cc4ccc(-c5ccccc5)cc4)[C@H](c4ccccc4)C34CC2(c2cccnc2)C4)cc1 (some centres not stated)	-23%	7%	i	8%	4%	?	.	.	.	.
CN(Cc1ccccc1)C(=O)c1[nH]cnc1C(=O)Nc1cccc(Cl)c1	-19%	-1%	i	5%	2%	?	?	?	-8%	-1%
CC(O)CNC(=O)C(=O)Nc1c2c(nn1-c1ccc(Cl)cc1)CSC2 (configuration not stated)	-17%	.	i	-4%	.	11%	.	.	.	.
CCCCCCC[C@@H](C/C=C/CCC(=O)N(C)C/C(=C/Cl)C/C(=C\C(=O)N1CC(OC)=CC1=O)OC)OC	-70%	9.2µM*	22µM*	?	5.8µM*	0.71µM*	0.73µM*	?	7.3µM*	-3%
CC1(C(=O)NCc2cccc3ccccc23)CCN1C(=O)C1(c2ccccc2)CCCC1 (configuration not stated)	-6%	?	i	-18%	?	13µM*	13µM*	?	?	45%
Cc1ccc(Nc2cc(C(=O)NCCc3ccccc3)c3ccccc3n2)c(C)c1	-8%	.	i	-5%	.	3%	.	.	.	.
Cc1ccc(CNC(=O)c2ccc3c(c2)N(Cc2ccccc2Cl)C(=O)CS3)cc1	5%	.	?	-5%	.	8%	.	.	.	.
COc1ccc(C)cc1NC(=O)C(=O)NCC(c1cccnc1)N1CCc2ccccc21 (configuration not stated)	-19%	.	.	.	.	-31%	.	.	.	.
